Screening results from PubChem.
Only some compounds are listed: those with a hit (about 7.5% of all), similar ones and a draw of the others.
ELG1 genotoxic: inducers of genotoxicity in HEK293T ELG1-luciferase cells | 330,000 compounds, 1.3% hits | HEK293T ELG1-luciferase reporter, luminescence, 16 h | Potency, µM (series often up to 46 µM), without a hit: at the highest dose activity change, positive = activation, actives largely listed as activators; also: % of control where 0% means no effect; nearly all actives have a fitted effect of over 60% in size
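Reporter readout depends on ELG1 protein level, which increases with genetic stress. After 16 hr compound exposure at 37 °C, luciferase activity was quantified using ONE-Glo.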
KinaseGlo FLuc: blocks Kinase-Glo luciferase, a counter-screen artifact. Kinase-Glo luciferase, ATP luminescence, 8 min. 200,000 compounds, 0.28% hits. Potency, µM (doses to about 38.3 µM), for the others: top-dose activity change, negative = inhibition, actives largely listed as inhibitors. Q27757; also: % is scaled to controls: 0 for no effect and ±100 for the full control effect; nearly all actives have a fitted effect of over 60% in size
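Inhibition of Kinase-Glo luciferase light generation was assessed at 10 uM ATP in pH 7.2 imidazole buffer, with luminescence measured after eight minutes at ambient temperature.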
FLuc modulator: counter-screen for miR-21 project: firefly luciferase inhibitors or activators; P08659; purified FLuc, Km substrates, luminescence inhibition; Potency, µM (titrated, usually from 57.5 µM), for the others: top-dose activity change, negative = inhibition, most hits filed as inhibitors; 360,000 compounds, 6.9% hits; AID 588342;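 also: plate controls were vehicle for no effect and reference inhibitor for full effect; nearly all actives have a fitted effect of over 55% in size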
Target sequence (P08659 whole entry, looked up): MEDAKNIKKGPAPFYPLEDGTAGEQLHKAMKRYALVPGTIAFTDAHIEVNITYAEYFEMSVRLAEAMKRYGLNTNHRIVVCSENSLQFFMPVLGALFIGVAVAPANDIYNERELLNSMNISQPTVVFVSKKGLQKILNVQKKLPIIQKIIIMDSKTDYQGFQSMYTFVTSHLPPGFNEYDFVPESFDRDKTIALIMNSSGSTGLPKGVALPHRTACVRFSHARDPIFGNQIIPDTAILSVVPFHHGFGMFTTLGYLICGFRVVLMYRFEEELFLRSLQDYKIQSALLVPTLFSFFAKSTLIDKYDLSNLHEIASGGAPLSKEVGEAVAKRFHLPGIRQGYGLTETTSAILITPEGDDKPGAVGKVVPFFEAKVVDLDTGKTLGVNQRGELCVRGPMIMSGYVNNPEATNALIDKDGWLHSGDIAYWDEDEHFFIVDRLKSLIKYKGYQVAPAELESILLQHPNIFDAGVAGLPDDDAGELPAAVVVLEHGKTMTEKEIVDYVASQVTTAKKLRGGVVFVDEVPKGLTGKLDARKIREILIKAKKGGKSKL
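Purified P. pyralis luciferase, 10 nM final, with Km-level 10 uM D-luciferin and 10 uM ATP in 50 mM Tris acetate pH 7.5, 10 mM Mg acetate, 0.01% Tween-20, 0.05% BSA; 6-point qHTS titration about 60 µM downward; luminescence read.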
NPC1 promoter act: activators of NPC1 promoter. Huh7 NPC1 promoter luciferase reporter, 24 h. Potency, µM (highest dose often 9.22 µM), for the others: at the top dose activation, most hits filed as activators. 320,000 compounds, 2.4% hits. AID 485313; also: % of control where 0% means no effect; nearly all actives have a fitted effect of over 60% in size
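Huh7 reporter cells (NPC1 promoter driving luciferase) are dosed with compound for 24 h at 37 °C, 5% CO2; luciferase detection reagent is then added and luminescence measured after 10 min at ambient temperature.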
SMN2 splice enh: enhancers of SMN2 splice variant expression | HEK293 SMN2-luciferase splicing reporter, luminescence, 30-36 h | Potency, µM (top dose mostly 46.1 µM), for inactives: top-dose activity change, positive = activation, most hits filed as activators | 210,000 compounds, 2.8% hits | AID 1458; also: % of control where 0% means no effect; nearly all actives have a fitted effect of over 55% in size
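HEK293 cells carry an SMN2 […]–luciferase reporter in which exon 7 inclusion puts luciferase in frame. Cells were plated 10-12 h before compound addition, then incubated 30-36 h at 37C. ONE-Glo luminescence was read; sodium butyrate at 4.5 mM final served as control.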
Rab9 prom act: activators of Rab9 promoter. Huh7 Rab9 promoter-luciferase reporter, luminescence, 24 h. 320,000 compounds, 2.8% hits. Potency, µM (top dose mostly 9.22 µM), for inactives: at the top dose activation, negative = inhibition, hits mostly activators; also: % of control where 0% means no effect; nearly all actives have a fitted effect of over 60% in size
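Huh7 reporter line, Rab9 promoter upstream of luciferase. Compound exposure 24 h at 37 °C in reduced-serum medium with 10% FBS. Read-out: luminescence.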
Numbers without * were called inactive; u = inconclusive; x = not tested or not shown; [ ] = dose if it differs, or a comment. Calls follow the shape of the dose curve; as a rule, active = well fitted curve in the direction sought with a large enough effect; inconclusive = small, poorly fitted or top-dose-only effect, or another doubt; inactive = no such curve, though single readings can be large; an effect the other way counts as inactive or inconclusive. Potency is read from the fitted curve at half-maximal effect.

SMILES | ELG1 genotoxic | KinaseGlo FLuc | FLuc modulator | NPC1 promoter act | SMN2 splice enh | Rab9 prom act
O=C1c2ccccc2C(=O)C1c1ccncc1 | 3.2µM* | -21% | 3.4µM* | 1.3µM* | 7.9µM* | 0.5µM*
O=C(c1ccco1)N1N=C(c2cccs2)CC1c1cc([N+](=O)[O-])ccc1O (stereo unspecified) | 10% | x | 17µM* | 11% | x | 0%
O=C(c1ccco1)N1CCN(c2nnc(-c3ccccc3)c3ccccc23)CC1 | -4% | 3% | 2% | -5% | -4% | 4%
[N-]=[N+]=NCC/C=C\C1NS(=O)(=O)OCC1O (stereo unspecified) | -2% | x | 2% | 0% | x | 0%
C=CCn1c(/N=C/c2ccc3c(c2)OCO3)nc2ccccc21 | 1% | -24% | 6.7µM* | 0% | 10% | -2%
O=C(Cn1c(=O)nc(-c2ccccc2)c2ccccc21)Nc1ccc(Cl)c(C(F)(F)F)c1 | x | x | 0% | x | x | x
C[C@H](NC(=O)OC(C)(C)C)C(=O)N/N=C/c1cccc2nccnc12 | 1% | x | 5% | 1% | x | -3%
N=c1oc2ccccc2cc1C(=O)Nc1ccccc1 | 0.82µM* | x | 0.76µM* | 0.5µM* | x | 1.3µM*
Cc1ccnc(N2C(=O)c3ccccc3C2O)c1 (stereo unspecified) | 1.8µM* | 11µM* | 6µM* | 1µM* | 11µM* | u
NC(=O)N1CCN(C(=O)c2ccco2)CC1 | -1% | -6% | 0% | 1% | 14% | -2%
CC(OC(=O)CC1CCCC1)C(=O)Nc1ccc(Cl)cn1 (stereo unspecified) | -1% | x | 2% | -2% | x | -7%
Cc1ccc(C(=O)Nc2ncccc2S(=O)(=O)c2ccccc2)cc1 | u | x | 11µM* | 2.8µM* | x | 2.8µM*
CCOc1cc(/C=N/Nc2nc(Nc3ccccc3)nc(N3CCCCC3)n2)ccc1OCC(=O)O | -2% | 2% | 1.1µM* | 0% | -3% | 25%
Cc1cccc(NC(=O)NCc2ccc3c(c2)cc(C)n3C)c1 | u | -1% | -3% | 4% | 2% | -4%
Cc1ccc(Cl)cc1N1CCN(C(=O)c2ccc(CS(=O)c3ccccc3)o2)CC1 (stereo unspecified) | x | x | -11% | x | x | x
Cc1nonc1NC(=O)c1oc2ccc(F)cc2c1C | 14% | x | -1% | u | x | u
CCCC(NC(=O)CCc1c(C)c2cc3c4c(oc3c(C)c2oc1=O)CCCC4)C(=O)O (stereo unspecified) | 0% | x | u | 1% | x | 2%
COc1cccc(OC(=O)c2cc3ccccc3oc2=O)c1 | 11% | -7% | 13µM* | 2% | -3% | -3%
CCc1ccc(C(=O)Nn2cnc3ccccc3c2=O)cc1 | u | x | 8.5µM* | 2.5µM* | x | 2.2µM*
CC(C)n1c2ccccc2c2nnc(SCC(=O)Nc3ccccc3C(=O)O)nc21 | 2% | 3% | 19µM* | -1% | -20% | 1%
CC(=O)Nc1c(I)c(C(=O)N[C@H]2C(O)O[C@H](CO)[C@@H](O)[C@@H]2O)c(I)c(N(C)C(C)=O)c1I (stereo partly specified) | -9% | x | -1% | 16% | x | 2%
COc1ccc(C(=O)OCC#CCSc2nnc(-c3cccc4ccccc34)o2)cc1 | 0% | x | 8% | 16% | x | 0%
O=C(NCc1ccccc1Cl)c1c2c(nc3ccccc13)C(=O)N(C1CCCCC1)C2 | x | x | -10% | x | x | x
N#Cc1nc(-c2ccc(F)cc2)oc1NCCCn1ccnc1 | 7% | -1% | -17% | 13% | 27% | 26%
O=C(O)c1ccccc1-c1ccccc1C(=O)Nc1ccc(-c2nc3cc(Cl)ccc3o2)cc1 | 17% | x | 15µM* | 1% | x | 14%
Cc1c2ccccc2nc2c(F)c(N(C)C)c(F)c(F)c12 | u | -1% | 9.5µM* | 21% | u | u
Cc1c(/C=N\NC(=O)c2csc3ccccc23)cnn1C | 8% | -1% | u | 2% | -2% | 15%
COc1ccccc1C(=O)Nc1ccc(C(=O)/C=C/c2cccs2)cc1 | 1% | -1% | -19% | -2% | -15% | -9%
COc1ccccc1C(=O)NC(=O)COC(=O)C1CCC1 | -4% | x | 8.5µM* | -3% | x | 0%
